Data on seven molecules can be found in PubChem BioAssay (NCI).

SMILES strings stand for the structures. Compounds without any hit were thinned out: in the full panel of roughly 83,000, 20% have a hit.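 Activity criterion: percent growth below 10, measured after cells in 96-well plates were exposed to a single compound concentration for 48 hours.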 Unmarked numbers belong to inactive results. Active and inactive are the calls of the source.

Assay in all cases: NCI-60 one-dose screen, 48 h (100 = growth as untreated, 0 = no growth, -100 = all killed)
Common to all, as to conditions: 10 µM unless noted

For test [1], the system named is NCI-H226 lung.
In test [2] the test system is NCI-H322M lung.
Test [3] concerns NCI-H460 lung.
Test [4] has as its system NCI-H522 lung.
In test [5] the test system is 786-0 renal.
Test [6] has as its system COLO 205 colon.
In test [7] the test system is DU-145 prostate.
Test [8] concerns K-562 leukemia.
In test [9] the test system is MALME-3M melanoma.
For test [10], the system named is MDA-MB-231 breast.
In test [11] the test system is SF-268 CNS.
Test [12] has as its system SF-295 CNS.
The test system of test [13] is SF-539 CNS.
Test [14] deals with M14 melanoma.
The test system of test [15] is HCT-15 colon.
For test [16], the system named is HOP-62 NSCLC.
In test [17] the test system is A549/ATCC NSCLC.
For test [18], the system named is RXF 393 renal.
Test [19] concerns UACC-257 melanoma.

In the case of `CC(=O)NCCSC(=O)C(=O)SCCNC(C)=O`, the growth in test [1] is 103%; in test [2] it was 144%; in test [3] it was 114%; in [4] it was 125%; in test [5], 95.5%; in test [6], 122%. Also, the growth in test [7] is 116%; in test [8], 95.6%; in [9] it was 138%; in test [10], 107%; in test [11], 109%; in test [12] it was 102%. Also, the results for the growth in test [13], in [14] and in test [15] were 97.5%, 106% and 119%, respectively.

Regarding `CSc1ccc2c(c1)N(CCC1CCCCN1C)c1ccccc1S2` (stereo not given), the growth in test [1] was 107%; in test [2], 64%; in [16] it was 68.8%; in [3], 46.8%; in test [4] it was 56.3%; in [17], 63.9%. Besides, the growth in test [5] is 43.9%; in test [6], 18.9%; in test [7], 68.7%; in test [8], 1.49% (active); in test [9], 72.8%; in test [10], 46.3%. The growth in [18] was 26.7%; in test [11], 54.5%; in [12], 58.4%; in [19], 32.8%; in test [14], -57.9% (active); in [15], 43.4%.

Regarding `CCCCCCCC/C=C/CCCCCCCC1=NC(C)(C)CN1CC(C)O` (stereo not given), the growth in test [1] was 89.6%; in [2], 53.9%; in test [16], 36.5%; in test [3] it was -34.9% (active); in [17], 27.9%; in test [5] it was 59%. The growth is -91.3% (active) in test [6]; 69.2% in [7]; 68.5% in [9]; 30.5% in test [10]; 14.7% in test [18]; 55.5% in test [11]. Also, the growth in test [12] was 32.4%; in test [13] it was 29.2%; in test [19], 87.2%; in [14], 31.8%; in [15], 18.3%.

On to `Clc1ccc(-c2nc(-c3cccs3)no2)c(Cl)c1`, for which the growth was 88.7% in test [1]; 120% in [2]; 84.9% in [16]; 92.1% in test [3]; 91.4% in test [4]; 91.4% in test [17]. Further, the growth was 97.4% in test [5]; 106% in test [6]; 99.3% in test [7]; 96.1% in test [8]; 103% in test [9]; 107% in test [18]. Moreover, the growth in [11] is 99.2%; in test [12] it was 107%; in test [13], 108%; in test [19], 76.2%; in [14] it was 100%; in test [15], 73.5%.

In the case of `COc1cc(-c2cc(C(=O)Nc3nc4ccccc4s3)nc3cc(-c4ccccc4)nn23)cc(OC)c1OC`, the growth in [1] is 70.2%; in test [2], 90.9%; in test [16], 46.6%; in test [3], 79.3%; in test [4], 18.8%; in [17] it was 77.5%. Further, the growth in test [5] is 81.6%; in test [7], 51.5%; in [8], 53.2%; in [9], 28.5%; in test [10], 66.1%; in test [18], 66.7%. In addition, the growth was 53% in test [12]; 4.14% (active) in [13]; 59.1% in test [19]; 26.3% in test [14]; 85.3% in [15].

With `CCCCCCCC/C=C\CCCCCCCCOc1ccccc1CC(=O)NCC[N+]1(C)CCCC1`, the growth is 92.6% in test [1]; 103% in test [2]; 80.6% in [16]; 52.2% in test [3]; 46.9% in test [4]; 75% in test [17]. Moreover, the growth in test [5] is 80.8%; in test [6] it was 43.1%; in test [7] it was 90.8%; in [8] it was 41.7%; in test [9], 88.3%; in test [10] it was 83.9%. Further, the growth in [11] is 69.1%; in test [12], 98.2%; in test [13] it was 99%; in [19], 88.4%.

For the molecule `COC1CC2CCC(C)C(O)(O2)C(=O)C(=O)N2CCCCC2C(=O)OC(C(C)CC2CCC(O)C(OC)C2)CC(=O)C(C)C=C(C)C(O)C(OC)C(=O)C(C)CC(C)/C=C/C=C/C=C1C` (stereo not given), the growth in test [1] was 48.6%; in test [2], 39.4%; in [16], 51.3%; in [3], 43.1%; in test [4], 42.7%; in test [17], 36.8%. Moreover, the growth in [5] was 43%; in [6], 64.7%; in [7], 42%; in [8], 70.4%; in test [9], 21.1%; in test [10], 52.4%. Further, the growth was 20.4% in test [18]; 57.2% in test [11]; 16.6% in test [12]; 35.8% in [13]; 50.8% in [19]; 48.5% in test [14]. Moreover, the growth in test [15] was 46.2%.
